C diff HTS – C. difficile growth inhibition; Clostridium difficile clinical isolate growth, OD600, 24 h; stronger effect = lower value; growth activity, negative = inhibition, % at 16 µg/mL (by protocol); 0.25% of 86,000 active; AID 1259249;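 active = mean growth activity at or below -80% and every replicate also at or below -80%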;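 also: 0% = DMSO wells and -100% = levofloxacin 16 µg/mL wells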
Pf Dd2 growth – blocks growth of Plasmodium falciparum Dd2 parasites; activity change, % at 10 µM; 2.3% of 94,000 active; P. falciparum Dd2 growth, SYBR Green, 72 h; stronger effect = lower value; in the data active = activity change below about -80%
The depositor's hits bear a star; ? = inconclusive; . = no result shown; ! = a repeat was not active. A selection: hits, their analogues and other compounds. The true share with any hit is near 2.3%.

SMILES	C diff HTS	Pf Dd2 growth
C[C@@H]1CN([C@@H](C)CO)C(=O)c2cccc(NC(=O)C3CCCCC3)c2O[C@H]1CN(C)C(=O)Nc1ccc(C(F)(F)F)cc1	-8.1	-19.2
COCC#Cc1ccc([C@@H]2[C@H](CO)N3C(=O)CN(C(=O)C4CCOCC4)C[C@@H]23)cc1	8.9	-17.9
COC(=O)N(C)C[C@@H]1OCc2ccccc2-c2ccccc2C(=O)N([C@H](C)CO)C[C@@H]1C	.	13.6
C[C@@H]1CN([C@@H](C)CO)C(=O)c2cccc(NC(=O)c3ccc(-c4nccs4)cc3)c2O[C@@H]1CN(C)Cc1ccc(C(=O)Nc2ccccc2N)cc1	2.8	-94.6*
COc1cccc(-c2ccc3c(c2)[C@@H]2[C@@H](CCN2C(=O)C2CCCC2)[C@@H](CO)N3)c1	-7.3	-77.4
C[C@H]1CCCCO[C@@H](CN(C)C(=O)Nc2ccc(C(F)(F)F)cc2)[C@@H](C)CN([C@@H](C)CO)C(=O)c2cc(NC(=O)Nc3cccc4ccccc34)ccc2O1	-18.3	-1.4
C[C@@H]1CN([C@H](C)CO)C(=O)c2cc(NC(=O)Nc3cccc4ccccc34)ccc2O[C@@H](C)CCCCO[C@@H]1CN(C)S(=O)(=O)c1cccs1	.	-88.4*
CCCC(=O)N1CCC2(CC1)CN(Cc1cccnc1)[C@@H](CO)c1[nH]c3cc(OC)ccc3c12	44.7	-89.5*
O=C(C1CC1)N1CCCCN2[C@H](CO)[C@@H](c3ccc(C#CC4CCCC4)cc3)[C@H]2C1	-2.7	-21.6
O=C(C[C@H]1C[C@@H]2c3cc(NS(=O)(=O)c4ccc(F)cc4)ccc3O[C@@H]2[C@H](CO)O1)NCc1ccc(Cl)cc1	-2.3	-37.1
C[C@H]1CN([C@@H](C)CO)S(=O)(=O)c2ccc(-c3cncnc3)cc2O[C@H]1CN(C)C(=O)Cc1ccncc1	0.1	49.5
C[C@@H]1CCCCO[C@@H](CN(C)S(=O)(=O)c2ccc(Cl)cc2)[C@@H](C)CN([C@@H](C)CO)C(=O)c2cc(NC(=O)C3CCCCC3)ccc2O1	1.3	-80.9*
O=C(c1ccc2c(c1)OCO2)N1C[C@H]2[C@@H](c3ccccc31)[C@H](CO)N2CC1CCCC1	6.9	-10.1
COc1ccc2c3c([nH]c2c1)[C@@H](CO)N(Cc1ccc(F)cc1)CC31CN(Cc2ccccn2)C1	8.3	?
